Assay outcomes from PubChem BioAssay.
CCT modulator: changes cytosolic chaperonin activity | 360,000 tested, 0.3% active | activity change, % (test concentration not listed), hits read low | purified chaperonin ATPase assay, HTRF ADP detection, 30 min; in the data active = activity change below about -30%
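Nucleotide hydrolysis assay: TRiC at 20–40 nM final (set by batch activity) with 10 uM ATP, 30 min at 37 °C, in presence of 76 uM compound. Detection by competitive ADP HTRF, 30 min ambient.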
Six1-Eya2 inh: Six1/Eya2 interaction inhibition | Q15475+O00167 | AlphaScreen GST-Six1/His-Eya2 binding, biochemical; hits give low values | activity change, % (test concentration not listed) | 360,000 tested, 0.56% active | AID 651725
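Homogeneous AlphaScreen proximity assay pairing GST-Six1 with His-tagged Eya2 (added as 5X mix: 250 nM and 500 nM) in 50 mM Tris pH 8.0, 300 mM NaCl, 1 mM TCEP. Glutathione donor and nickel acceptor beads; 1 h, 37 °C, dark.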
Eya2 phos inh: blocks the phosphatase activity of human Eya2; recombinant Eya2, OMFP fluorescence dephosphorylation (OMFP is methylfluorescein phosphate); Potency, µM (top dose mostly 76.9 µM), without a hit: top-dose activity, negative = inhibition, hits mostly inhibitors; 330,000 tested, 0.006% active; AID 488837; active = well fitted inhibition curve with a large enough effect; inconclusive = small, poorly fitted or top-dose-only effect, or effect the other way; note: potency is the fitted concentration of half-maximal effect
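Eya2 protein (added as 0.2 uM solution) was preincubated with compound for 10 min at ambient temperature in 50 mM HEPES pH 7.5, 50 mM NaCl, 5 uM MgCl2, 0.05% BSA, 1 mM DTT. OMFP (added at 50 uM) then reacted 10 min; fluorescence read at 485/525 nm.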
PI4K2A block: inhibitors of human PI4K2A | Q9BTU6 | purified PI4K2A, ADP-Glo luminescence, 1 h; hits give low values | activity change, negative = inhibition, % at 76.9 µM | 420,000 tested, 0.13% active; in the data active = activity change below about -50%; inconclusive = mostly about -30% to -49%;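 note: -100% = wells without enzyme as full effect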
Target sequence (Q9BTU6 whole entry, looked up): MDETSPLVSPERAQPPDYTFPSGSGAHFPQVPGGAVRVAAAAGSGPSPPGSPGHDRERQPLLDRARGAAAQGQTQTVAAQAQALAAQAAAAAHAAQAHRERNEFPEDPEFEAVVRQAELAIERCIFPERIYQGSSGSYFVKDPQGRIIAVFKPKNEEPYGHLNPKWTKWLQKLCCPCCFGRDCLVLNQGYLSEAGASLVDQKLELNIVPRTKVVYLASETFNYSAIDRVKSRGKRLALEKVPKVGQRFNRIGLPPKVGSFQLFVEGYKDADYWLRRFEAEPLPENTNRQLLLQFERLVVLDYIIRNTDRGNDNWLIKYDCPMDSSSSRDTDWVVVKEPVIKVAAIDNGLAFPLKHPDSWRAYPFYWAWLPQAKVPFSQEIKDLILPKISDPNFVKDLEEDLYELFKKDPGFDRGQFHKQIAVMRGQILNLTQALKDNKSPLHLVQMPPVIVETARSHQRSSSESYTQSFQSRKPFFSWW
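In this quantitative HTS, ADP production by PI4K2A was quantified luminescently after 1 h at ambient temperature; 100 microM adenosine served as plate-quality control.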
CtBP-E1A blk: blocks the CtBP interaction with E1A; activity change, % (no concentration beside the values); 340,000 tested, 0.49% active; AlphaScreen GST-E1A/His-CtBP binding, 1536-well; hits give low values; AID 651724
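Homogeneous bead-based format: GST-tagged E1A captured on glutathione donor beads, His-tagged CtBP on nickel acceptor beads; compounds precede bead addition by 2 h at 37 °C.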
* = called active by the depositor; ? = inconclusive; . = not tested or not shown. This is a sample that favours compounds with a hit; in the whole collection about 0.97% have one here. Cut-off read from the data, not from the text of the source, unless noted: active = activity change below about -65%; inconclusive = mostly about -30% to -63%; inactive = weaker than that. Unless noted, % is set by controls: 0 for no effect and ±100 for the full control effect.

SMILES | CCT modulator | Six1-Eya2 inh | Eya2 phos inh | PI4K2A block | CtBP-E1A blk
CCOc1ccc(C(=O)CCNC(Cc2cnc[nH]2)C(=O)O)cc1 (configuration not stated) | -2 | ? | 8% | -6 | -66*
CCOc1ccc(NC(=O)c2ccc3c(SCC(=O)O)c4c(nc3c2)CCC4)cc1 | . | . | . | 5 | .
Cc1n[nH]c(=S)n(/N=C/c2ccccn2)c1=O | 0 | -79* | 2% | 2 | -87*
CCC(=O)N1CCc2cc(S(=O)(=O)CCC(=O)NC3CCCCC3)ccc21 | -75* | 18 | 13% | -2 | .
Cc1c(-c2ccccc2)nc2ccccc2c1C(=O)Oc1ccc([N+](=O)[O-])cc1 | -1 | -12 | -12% | 4 | -21
CCN(c1ccccc1)c1nnc(NC(=O)Nc2ccc(C)cc2)s1 | . | . | . | 1 | .
CC[C@]12c3[nH]c4cc(CCC(=O)N(C)C)ccc4c3CCN1C(=O)[C@@H](CC(=O)NCCC1=CCCCC1)C[C@@H]2C(=O)N1CCN(C(=O)c2ccco2)CC1 | 0 | -4 | 4% | 0 | 0
Cc1cc(C)n(CCC(=O)N/N=C/c2ccc(O)cc2O)n1 | -1 | -86* | 10% | 2 | -69*
COc1cc(C=C2C(=O)C=CC2=O)ccc1O | -1 | -74* | . | -56* | 7
CCN(CC)S(=O)(=O)c1cccc(NC(=O)c2cccc(S(=O)(=O)N3CCCC3)c2)c1 | -56* | -13 | -2% | 3 | 4
CN1c2ccccc2-c2nc(SCC(=O)Nc3ccccc3)ncc2S1(=O)=O | . | . | . | -9 | .
CC(C)CN(C(=O)COC(=O)c1cc(=O)[nH]c2ccccc12)c1c(N)n(Cc2ccccc2)c(=O)[nH]c1=O | -30* | 3 | . | -1 | 2
CCCC(=O)NC(c1ccc(OC)c(OC)c1)c1cc(Cl)c2cccnc2c1O (configuration not stated) | 1 | -72* | 7% | 1 | -79*
O=C1CC2(CCCC2)CC(=O)N1 | . | . | . | -3 | .
COc1cccc(/C=N/Nc2cc(N3CCOCC3)ncn2)c1O | -2 | -91* | 0% | -2 | -94*
CCOC(=O)C1=C(C)NC(C)=C(C(=O)OCC)C1c1ccncc1 | 4 | 9 | . | -76* | 13
COc1ccc(NC(=O)N(C)C[C@H]2Oc3ccc(NC(=O)Cc4ccccc4)cc3C(=O)N([C@H](C)CO)C[C@@H]2C)cc1 | -1 | -19 | 3% | -6 | -9
Cc1cc(-n2c(SCC(=O)Nc3ccc(Br)cc3)nc3n[nH]c(C)c3c2=N)ccc1Cl | -3 | 1 | -10% | -9 | 2
Cc1ccccc1CNC(=O)c1oc2c(c1C)-c1nn(Cc3ccc(Cl)cc3)cc1CC2 | . | . | . | -2 | .
O=c1c(O)c(-c2ccc(O)c(O)c2)oc2cc(O)ccc12 | -2 | ? | . | 1 | -74*
CCCCC[C@H](O)C=C[C@H]1[C@H](O)CC(=O)[C@H]1CC=CCCCC(=O)O | . | . | . | -5 | .
O=C(Oc1cccc2cccnc12)c1cccc(-n2cnnn2)c1 | -3 | -13 | -26% | 1 | -9
CN(Cc1cccc(Cl)c1)C(=O)C1CCC(=O)N(C2CC2)C1 (configuration not stated) | -76* | -3 | -9% | -3 | .
COc1ccc(/C=N/Nc2nn3cnnc3c3ccccc23)cc1 | -3 | ? | -6% | -3 | -74*
CCCCC(CCC(=O)Nc1ccn(-c2ccccc2)n1)C(=O)O (configuration not stated) | -1 | 3 | 40µM* | -1 | 0
SMILES | CCT modulator | Six1-Eya2 inh | Eya2 phos inh | PI4K2A block | CtBP-E1A blk
O=C(O)c1ccc(/C=N\Nc2ccccn2)cc1 | -3 | -14 | . | -62* | 1
CC1CN(C(=O)CCC(=O)NCc2cccs2)c2ccccc2O1 (configuration not stated) | . | . | . | 2 | .
O=C(Oc1ccc(C(=S)N2CCOCC2)cc1)c1cccc(Cl)c1 | -63* | -80* | -1% | 1 | 0
O=C(N/N=C/C(Br)=C\c1ccccc1)c1ccc2nc[nH]c2c1 | -2 | -20 | -5% | -4 | -77*
CCC(C)S(=O)(=O)c1oc(-c2cccs2)nc1S(=O)(=O)c1ccccc1 (configuration not stated) | . | . | . | 30 | .
CCc1n[nH]c(=S)n1/N=C/c1ccccn1 | -3 | 1 | 9% | -4 | -2
Oc1cccc2[nH]ccc12 | . | . | . | -1 | .
CCn1nc(C(=O)Nc2nc(-c3ccccn3)cs2)c2ccccc2c1=O | 0 | ? | -1% | 0 | .
COc1ccccc1NC(=O)Cn1c(=O)n(-c2cccc(C(C)=O)c2)c(=O)c2c3c(sc21)CN(C(C)=O)CC3 | . | . | . | 4 | .
Oc1ccccc1C(Nc1nccs1)c1ccc2cccnc2c1O (configuration not stated) | 1 | -77* | 1% | 2 | -93*
COc1cccc(/C=N/NC(=O)CNC(=O)c2ccncc2)c1O | 0 | 5 | -13% | 1 | .
COc1ccnc(CSC(N)=Nc2cccc(C(F)(F)F)c2)c1 | -1 | -67* | 8% | -2 | -7
Cc1ccccc1NCc1ccc(O)c2ncccc12 | -5 | -91* | -9% | 6 | -95*
Nc1ccccc1C(=O)N=Nc1[nH]c(N)c2ccccc12 | 0 | -76* | -9% | 1 | -87*
CC(NC(=O)COc1ncnc2cc([N+](=O)[O-])ccc12)c1ccccc1 (configuration not stated) | -2 | 0 | 2% | -1 | -3
Cc1ccc(S(=O)(=O)N2CCOCC2)cc1NC(=O)CNCc1ccccn1 | -2 | -69* | -16% | -5 | -94*
CCOc1ccccc1CNC(=O)Cn1nc(C)c2nn(-c3ccc(Cl)cc3)c(C)c2c1=O | . | . | . | -1 | .
NC(=O)c1ccccc1NC(=O)c1cccc(C(=O)Nc2ccccc2C(N)=O)n1 | -1 | -83* | . | 0 | -76*
Cc1ccc(OC(=O)c2ccc3nc(C)sc3c2)cc1 | 2 | 9 | -4% | 1 | 17
Cc1c(C)c2c(c(C)c1OC(=O)CCC(=O)OCCO)CC[C@@](C)(CCC[C@H](C)CCC[C@H](C)CCCC(C)C)O2 | . | . | . | -4 | .
Cc1ccc2c(c1)c1n[nH]c(=S)nc1n2CCc1ccccc1 | -1 | 0 | 9% | 2 | .
COc1ccc(NC(=O)c2cccc(N3C(=O)c4cccc([N+](=O)[O-])c4C3=O)c2)cc1 | -3 | 0 | 14% | -3 | -3
Cc1cc(C)cc(OCC(=O)OCC(=O)NCc2cccs2)c1 | -1 | -9 | 6% | -5 | -22
Cc1ccccc1NC(=O)c1c(C)nn(-c2ccccc2)c1Cl | -40* | -5 | -1% | 3 | -16
CCOc1cccc(/C=N/NC(=O)c2cc(-c3cccn3C)n[nH]2)c1O | 1 | -87* | 3% | 0 | -85*
CN(C)c1ccc(Cc2ccc(N(C)C)cc2)cc1 | 2 | -92* | . | -1 | .
CC(=O)c1ccc(Sc2ccccc2)c([N+](=O)[O-])c1 | -2 | -25 | -4% | -2 | -13
